Assay results: PubChem BioAssay (NCATS)
Records with an inconclusive call do not appear. Activity calls are given as the source filed them. Unless noted, the call rests on the fitted dose curve; in most records, active means well fitted inhibition curve with a large enough effect; inconclusive means small, poorly fitted or top-dose-only effect; inactive means no such curve, though single readings can be large or run the other way.

Columns and labels:
[1] = qHTS profiling of the MIPE4 collection as inhibitors of Plasmodium falciparum (DD2) proliferation (Rep 2) (AID 743346; call rule not given here); conditions: P. falciparum Dd2 in erythrocytes, SYBR Green DNA, 72 h; at 28.5 µM unless noted
Procedure, shortened: (§1)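 Erythrocytes infected with P. falciparum (0.3% parasitemia, 2.5% hematocrit) incubated with compounds 72 h at 37 C, 5% CO2. Lysis with saponin/Triton buffer containing SYBR Green I, overnight at room temperature in the dark; DNA fluorescence (485/535 nm) normalised to 0.29 uM artemisinin and DMSO.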

[2] = qHTS profiling of the MIPE4 collection as inhibitors of Plasmodium falciparum (HB3) proliferation (AID 743347; call rule not given here;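 further: plate controls were DMSO vehicle wells for no effect and artemisinin wells for full effect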); conditions: P. falciparum HB3 in erythrocytes, SYBR Green DNA, 72 h; at 28.5 µM unless noted
Procedure, shortened: as §1

[3] = High-throughput drug toxicity screening in the BPDCN cell line Gen2.2 (AID 1224824; call rule not given here;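 further: cells exposed to compounds for 48 h before reading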); conditions: Gen2.2 BPDCN cells; at 45.8 µM (top of the series) unless noted
Procedure, shortened: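 Gen2.2 cells, 500 per well in phenol red-free RPMI with 10% FBS, exposed to compounds 48 h at 37 C, 5% CO2; viability by CellTiter-Glo luminescence. Percent activity scaled to DMSO (100%) and 9.2 uM bortezomib final (0%).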

[4] = High-throughput drug toxicity screening in the BPDCN cell line Cal-1 (AID 1224825; call rule not given here); conditions: Cal-1 BPDCN cell viability, qHTS; at 45.8 µM (top of the series) unless noted
Procedure, shortened: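 500 Cal-1 cells/well, RPMI + glutamine + 10% FBS (phenol red-free); cpd added by pin tool; 48 h, 37C, 5% CO2; CTG 15 min RT, lumi read. Normalised: DMSO 100%, bortezomib 9.2 uM 0%.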

[5] = qHTS assay for measurement of the activity of small molecule inhibitors on Zika virus induced Caspase-3 activity in human astrocytoma cells (AID 1224859);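 further: plate controls were ZIKV-infected untreated cells for no effect and uninfected cells for full effect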
Procedure, shortened: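 Percent inhibition of virus-induced caspase-3/7 signal is calculated against uninfected and ZIKV-infected control cells. Cells are SNB-19, infected at 2 FFU/cell for 6 h after 1 h compound exposure.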

[6] = qHTS Screen of the MIPE 4.0 Collection Against Ewings Sarcoma (RDES) (AID 1259252); further: nearly all actives have a fitted effect of over 35% in size; further: potency means the concentration at half of the fitted maximal effect
Procedure, shortened: (§2)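 Cells plated in serum-containing RPMI (5% FBS) and treated with compound dilutions for 48 h. Readout luminescent viability; normalization relied on vehicle (no inhibition) and media-only columns (full inhibition).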

[7] = qHTS Screen of the MIPE 4.0 Collection Against Ewings Sarcoma (EW8) (AID 1259255); further: nearly all actives have a fitted effect of over 35% in size; further: potency means the concentration at half of the fitted maximal effect;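 on viability: 100% = DMSO-treated cells and 0% = medium-only wells without cells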
Procedure, shortened: as §2

[8] = qHTS Screen of the MIPE 4.0 Collection Against Ewings Sarcoma (TC32) (AID 1259256); further: nearly all actives have a fitted effect of over 45% in size; further: potency means the concentration at half of the fitted maximal effect
Procedure, shortened: as §2

[9] = qHTS Screen of the MIPE 4.0 Collection Against Ewings Sarcoma (TC71) (AID 1259253); further: nearly all actives have a fitted effect of over 40% in size; further: potency means the concentration at half of the fitted maximal effect
Procedure, shortened: as §2

[10] = qHTS assay for measurement of the activity of small molecule inhibitors on Zika virus induced Caspase-3 activity in human iPSC derived neural progenitor cells (hNPCs) (AID 1224857); further: % of control where 0% means no effect; nearly all actives have a fitted effect of over 65% in size
Procedure, shortened: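 Cells were plated at 350 per well and grown 16 to 20 hours. Compound pretreatment lasted one hour, after which ZIKV (2 FFU/cell) was added for 6 hours. Percent inhibition was normalized between uninfected and infected controls.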

| Structure (SMILES) | parasite growth, % of control (lower = inhibition) [1] [%] | growth, % of control [2] [%] | cell viability, % of control (lower = more cytotoxic) [3] [%] | viability (% of control) [4] [%] | Potency [5] | Potency [6] | Potency [7] | Potency [8] | Potency [9] | Potency [10] |
| --- | --- | --- | --- | --- | --- | --- | --- | --- | --- | --- |
| O=C(O)C=Cc1ccc(O)c(O)c1 | 22.8 | 64.3 | 21.3 | 8.99 | inactive | 8.33 µM (active) | 23.5 µM (active) | 20.9 µM (active) |  |  |
| Cc1ccccc1C(C(=O)NC1CCCCC1)N(C(=O)Cn1ccnc1C)c1cccc(F)c1 (centres undefined) | 25.9 | 271 | 125 | 107 | inactive | inactive | inactive | 8.33 µM (active) |  |  |
| C[N+]1(C)[C@@H]2CC(OC(=O)[C@H](CO)c3ccccc3)C[C@H]1[C@H]1O[C@@H]12 (some centres undefined) | 84.8 |  | 112 | 130 | inactive | inactive | inactive | inactive | inactive |  |
| O=C(NCc1ccccc1)c1csc(Nc2ccncn2)n1 |  |  | 1.93 | 2.12 | inactive |  | 20.9 µM (active) | 18.7 µM (active) |  |  |
| C[N+](C)(C)CC(=O)O | 93.5 | 85.2 | 178 | 114 | inactive | inactive | inactive | inactive | inactive |  |
| Nc1nc(F)nc2c1ncn2[C@@H]1O[C@H](COP(=O)(O)O)[C@@H](O)[C@H]1O | 10.9 | 8.49 | 97.6 | 12.5 | inactive | 11.8 µM (active) | 14.8 µM (active) | 16.6 µM (active) |  |  |
| COc1cc2c(cc1OC)CN(CCc1ccc(NC(=O)c3cc(OC)c(OC)cc3NC(=O)c3cnc4ccccc4c3)cc1)CC2 | 83.4 | 93.6 | 115 | 93.8 | inactive |  |  | 5.9 µM (active) |  |  |
| COc1cc(Nc2ncc(F)c(Nc3ccc4c(n3)NC(=O)C(C)(C)O4)n2)cc(OC)c1OC |  | 2.09 | 53.6 | 58.1 |  |  |  |  |  | inactive |
| CN(C)c1cc(NC(=O)CNC(C)(C)C)c(O)c2c1C[C@@H]1C[C@H]3[C@H](N(C)C)C(=O)C(C(N)=O)=C(O)[C@@]3(O)C(=O)C1=C2O | 106 | 98.7 | 142 | 97.2 | inactive | inactive | inactive | inactive | inactive |  |
| Clc1ccc(C(c2ccc(Cl)cc2)n2cc[n+](CC(OCc3ccc(Cl)cc3Cl)c3ccc(Cl)cc3Cl)c2)cc1 (centres undefined) | 17.2 | 7.48 | 1.6 | 3.49 | inactive | 16.6 µM (active) | 23.5 µM (active) | 20.9 µM (active) | 20.9 µM (active) |  |
